Sampled rows, rich in hits. Any-hit rate of the full collection: about 1.1%.
HTR5A inv ctr – HTR5A inverse agonists in luminescence cell assay, primary screen, counter-screen for OPRM1-OPRD1 heterodimer inverse agonist project, full-deck HTS; hit rate 0.083% among 340,000; inhibition, % at 9.3 µM; 5-hydroxytryptamine receptor 5A (Homo sapiens), P47898; HTR5A cell line, inverse agonism; in the data active means inhibition mostly above about 23%, no sharp cut-off; inactive means mostly below about 18%;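 further: 0% = cells with DMSO and 100% = no-cell wells with DMSO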
Target sequence (P47898 whole entry, looked up): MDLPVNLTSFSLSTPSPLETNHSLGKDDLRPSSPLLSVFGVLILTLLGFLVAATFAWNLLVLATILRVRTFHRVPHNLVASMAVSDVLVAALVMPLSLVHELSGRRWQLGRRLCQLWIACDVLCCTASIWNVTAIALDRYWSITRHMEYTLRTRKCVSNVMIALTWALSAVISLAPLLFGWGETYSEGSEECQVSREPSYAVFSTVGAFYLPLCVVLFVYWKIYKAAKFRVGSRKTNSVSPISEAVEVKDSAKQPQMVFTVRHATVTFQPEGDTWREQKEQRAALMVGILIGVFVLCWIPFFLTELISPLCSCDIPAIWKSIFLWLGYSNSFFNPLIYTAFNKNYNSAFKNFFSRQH
MOR-DOR ag – agonists of OPRM1-OPRD1 heterodimerization, primary screen, cell-based, luminescence. cells. activation, % at 9.3 µM. hit rate 0.3% among 340,000;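 further: 0% = vehicle-treated cells and 100% = reference agonist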
HTR5A ag – HTR5A agonists in luminescence cell assay, primary screen, counter-screen for OPRM1-OPRD1 heterodimer agonist project, full-deck HTS. 5-hydroxytryptamine receptor 5A (Homo sapiens), P47898. cell-based. activation, % at 9.3 µM. hit rate 0.61% among 340,000; in the data active means activation mostly above about 9.5%, no sharp cut-off; inactive means mostly below about 7.6%;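 further: 0% = cells with vehicle only and 100% = reference agonist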
OPRM1-OPRD1 inv – inverse agonists of MOR-DOR heterodimerization, primary screen, cell-based, luminescence. Mu-type opioid receptor (Homo sapiens) + Delta-type opioid receptor (Homo sapiens), …. cell-based MOR-DOR heterodimer luminescence, inverse agonism. inhibition, % at 9.3 µM. hit rate 0.21% among 340,000. AID 504357, 2011; in the data active means inhibition above about 22%, passing the limit was not always enough;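 further: 0% = cells with DMSO and 100% = wells without cells with DMSO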
OPRM1-D1 ag cf – agonists of MOR-DOR heterodimerization, confirmation, cell-based, luminescence; AID 504904, 2011; shares compounds with MOR-DOR ag; activation, % at 9.3 µM; cells, luminescence complementation; hit rate 45% among 830;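 further: 0% = vehicle-treated cells and 100% = reference agonist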
HTR5A ag ctr2 – HTR5A agonists in cells, counter-screen for OPRM1-OPRD1 heterodimer agonist project, cell-based, luminescence | shares compounds with MOR-DOR ag | HTR5A agonist counterscreen | activation, % at 9.3 µM | hit rate 8% among 830 | AID 504905, 2011; in the data active means activation above about 17%;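 further: 0% = vehicle-treated cells and 100% = reference agonist response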
An asterisk follows results filed as active; i = inactive; / = no result given. Unless noted, no stated cut-off is given here; in the data, active means activation above about 18%; inactive means the rest.

SMILES	HTR5A inv ctr	MOR-DOR ag	HTR5A ag	OPRM1-OPRD1 inv	OPRM1-D1 ag cf	HTR5A ag ctr2
Cc1nc2c(c3c1[nH]c1ccccc13)C(O)CC(C)(C)C2 (centres undefined)	-4.0	1.0	0.2	-6.2	/	/
Oc1ccc(C(=Nc2ccccc2)c2ccccc2)c(O)c1	5.4	-2.6	-1.4	12.6	/	/
Cc1ccc(C)c(NC(=S)NCC(c2ccccc2)N(C)C)c1 (centres undefined)	-5.8	264.6*	2.1	i	360.5*	-1.7
COc1ccc(S(=O)(=O)N(C)C[C@H]2Oc3ccc(NS(=O)(=O)c4cn(C)cn4)cc3C(=O)N([C@H](C)CO)C[C@@H]2C)cc1	-6.1	-0.2	1.6	1.2	/	/
C[C@H](CO)N1C[C@H](C)[C@@H](CN(C)S(=O)(=O)c2ccccc2)Oc2ccc(NC(=O)CCC(F)(F)F)cc2C1=O	6.1	-2.3	-0.8	13.2	/	/
CC(NC(=O)c1cccc(OC2CCN(C3CCN(C)CC3)CC2)c1)c1ccccc1 (centres undefined)	-7.0	-2.3	-0.3	11.9	/	/
CS(=O)(=O)NCCSCc1ccccc1	22.8	-2.7	-1.6	12.5	/	/
O=C(NCc1ccc(F)cc1)Nc1ccccc1	14.6	-3.0	4.4	15.4	/	/
CCCc1ccc(C(=O)NNC(=O)c2ccc(Br)cc2)cc1	-0.6	2.5	0.2	-13.4	/	/
Cc1ccc(NC(=O)c2cccc(-n3cnnn3)c2)cc1Cl	-4.1	0.8	1.6	-3.3	/	/
Cc1cccc2cc(C(c3nnnn3Cc3ccccc3)N3CCN(C)CC3)c(=O)[nH]c12 (centres undefined)	0.4	34.8*	-0.2	-185.1	38.0*	1.7
COc1ccc(NS(=O)(=O)c2cccc(C(=O)NC3CCN(Cc4ccccc4)CC3)c2)cc1	-6.7	0.8	0.7	-4.3	/	/
Cc1ccn2cc(-c3cc4ccccc4oc3=O)nc2c1	-17.5	19.7*	-0.5	-102.4	11.9	5.5
CCOC(=O)c1sc(N(Cc2ccccc2)C(=O)COC(=O)c2ccccc2O)nc1C	-6.7	-0.2	2.5	1.4	/	/
NC(=O)NC1NC(=O)NC1=O (centres undefined)	2.2	-0.7	-0.1	3.5	/	/
Cc1nc(NCC(c2ccccc2)N(C)C)c2c(C)c(C)sc2n1 (centres undefined)	-14.1	37.4*	4.8	-301.8	47.8*	7.0
CCOc1ccc(NC(=O)CSc2nnc(NC(=O)C3CC3)s2)cc1	-0.7	-0.8	0.2	4.8	/	/
COc1ccc2c(c1)C=C(CN1CCC(CO)(CCc3ccccc3)CC1)CO2	-8.0	35.9*	3.0	-180.1	53.8*	0.7
CCc1nc2oc3ccccc3c(=O)c2c(=O)n1CCOC	-22.1	-0.1	2.7	0.7	/	/
Cc1ccc2sc(N(CCCN(C)C)C(=O)c3ccc(S(=O)(=O)N(C)Cc4ccccc4)cc3)nc2c1C	-0.1	40.3*	0.1	-259.6	0.6	-1.7
COc1cc(/C=N/NC(=O)C(=O)/C=C2\NC(C)(C)Cc3ccccc32)ccc1O	23.6	-0.3	-5.5	1.4	/	/
C(=N\Nc1nc(Nc2ccccc2)nc(Nc2ccccc2)n1)/c1ccncc1	3.9	19.8*	-1.4	-113.4	-2.5	-2.0
CCOc1ccc(S(=O)(=O)Nc2cccc(C(=O)NCC(c3ccccc3)N(C)C)c2)cc1 (centres undefined)	2.3	57.9*	-4.5	-312.7	51.8*	-2.8
C/C(=N\NC(=O)c1cccc(S(=O)(=O)Nc2cccc(Cl)c2)c1)c1cccs1	-15.2	20.3*	5.8	-103.3	3.3	0.3
CN(C)C(CNC(C(=O)Nc1ccc([N+](=O)[O-])cc1Br)c1ccccc1)c1ccccc1 (centres undefined)	35.4	65.9*	9.6	-317.6	79.0*	4.1
SMILES	HTR5A inv ctr	MOR-DOR ag	HTR5A ag	OPRM1-OPRD1 inv	OPRM1-D1 ag cf	HTR5A ag ctr2
C[C@@H](C[C@@H](O)[C@H](O)C(C)(C)O)[C@@H]1CC[C@]2(C)C3=CC[C@H]4C(C)(C)C(=O)CC[C@]4(C)[C@H]3CC[C@@]12C	8.2	19.2*	-3.1	-111.8	7.1	-0.4
Cc1ccc(C(=O)NCCCN2CCN(CCCNC(=O)c3ccc(C)cc3)CC2)cc1	-6.5	1.9	-4.8	-9.6	/	/
COc1cc(Br)cc(/C=N/NC(=O)Cc2ccc(C(F)(F)F)cc2[N+](=O)[O-])c1O	-35.9	18.2*	4.0	-96.1	41.7*	2.3
CCOC(=O)C1(CCc2ccccc2)CCN(Cc2ccc(OC)cc2)CC1	2.8	129.3*	-1.0	i	7.3	7.6
CC(=O)Nc1ccc(S(=O)(=O)NNC2=NS(=O)(=O)c3ccccc32)cc1	2.0	-1.0	-0.8	6.5	/	/
Cc1ccc2oc(C(=O)N(Cc3ccccc3)C3CCS(=O)(=O)C3)c(C)c2c1 (centres undefined)	-9.8	19.8*	1.2	-109.2	2.0	4.5
COc1ccccc1N(C)S(=O)(=O)c1ccc(C(=O)NC(C)c2ccccc2)cc1 (centres undefined)	-44.9	-2.0	1.9	10.6	/	/
NS(=O)(=O)c1ccc(CCNC(=O)c2cccc(S(=O)(=O)N3CCCC3)c2)cc1	-12.3	-3.4	-1.5	12.6	/	/
O=[N+]([O-])c1cccc(NC(=S)N2CCN(S(=O)(=O)c3ccccc3)CC2)c1	9.6	-0.9	5.5	4.7	/	/
COc1ccc(CNC(=O)CCNS(=O)(=O)c2cc(Br)cnc2N)cc1	-12.6	-3.4	-4.4	17.0	/	/
COc1ccc(C(CNC(=O)c2cccc(NS(=O)(=O)c3ccc(Br)cc3)c2)N(C)C)cc1 (centres undefined)	13.5	73.8*	-5.5	-383.7	12.0	4.1
Cc1ccc(S(=O)(=O)/N=C2/C=C(Sc3ncn[nH]3)C(=O)c3ccccc32)cc1	-21.4	23.4*	10.3	-125.1	4.9	-6.5
CN(C)C(CNC(=O)c1cc2ccccc2oc1=O)c1ccccc1 (centres undefined)	-2.4	31.1*	1.5	-255.1	133.2*	-3.5
CCCn1ncc(CN2CCC(n3nccc3NC(=O)CCc3ccccc3)CC2)c1C	4.0	222.8*	-1.3	i	13.1	5.1
Cc1onc(-c2ccc(Cl)cc2)c1-c1ccnc(SCC(=O)Nc2ccc(C(C)C)cc2)n1	-6.5	56.2*	2.5	-294.2	-0.2	-3.0
CCOc1ccc(CONS(=O)(=O)c2ccc(NC(C)=O)cc2)cc1Cl	3.0	-0.7	-1.1	5.0	/	/
Cc1cccc(NC(=S)NCC(c2cccnc2)N(C)C)c1C (centres undefined)	9.9	415.6*	-3.8	i	411.9*	3.6
COc1ccc(C(=O)COC(=O)/C=C/c2ccco2)cc1F	11.6	-1.3	-4.7	5.7	/	/
